Source: ChEMBL document CHEMBL3988442, “University of Dundee, Small-Polar-MMV Screening Library” (2021)
Hit rate of the full screen: of about 48,000 compounds, about 13,000 (27%) showed an effect of 50% or more. The list shows a part of the results.

tested on: Wolbachia pipientis; experiment: Anti-Wolbachia Cell-Based Screen; format: functional; design: scale not given: in the data most compounds retested in dose-response had high values; conditions: 5 µM

SMILES | Percent Effect [%]
CN(C)Cc1cnc(CC2CCN(CCc3ccccc3)CC2)cn1 | 90.66
CC(c1ccncn1)N(C)S(=O)(=O)NCc1ccccc1 (configuration not stated) | 110.9
CN(Cc1cnn(C)c1)S(=O)(=O)N1CCc2ccccc2C1 | 11.11
CCN(CC)c1ncc(Cl)c(C(=O)NC2CC2)n1 | -2.852
CC(C)CCc1noc(CN2CCCN(C(=O)c3ccco3)CC2)n1 | -6.659
N#Cc1cccc(CN2Cc3nccn3CC(CN3CCCC3)C2)c1.O=C(O)C(F)(F)F.O=C(O)C(F)(F)F (configuration not stated) | 90.25
CN1CC[C@]2(CN(CC3CC3)C[C@H]2c2ccccc2)C1=O | 103.2
COc1c(NS(=O)(=O)c2ccc(F)c(C)c2)c(C)nn1C | 6.685
Cn1ccc(C(=O)N2CCCC(n3cncn3)C2)cc1=O (configuration not stated) | 3.949
CC(C)Nc1ccc(-c2ccnc3c2ccn3C)nn1 | -2.658
COc1cc(N2C[C@H]3CN(C(=O)c4cccnc4)C[C@H]3C2)ncn1.O=C(O)C(F)(F)F | -0.6433
COCCN1C(=O)CCC12CCN(C(=O)CNC(C)=O)CC2 | 102.7
CC(CCN1CCn2nc(CNC(=O)N(C)C)cc2C1)c1ccccc1 (configuration not stated) | -9.419
CC1CN(C)CCN1C(=O)c1cccn1Cc1cccnc1 (configuration not stated) | 1.342
CCc1nncn1CCNC(=O)Nc1ccc2c(c1)CCCO2 | -5.053
CNC(=O)[C@H]1C[C@@H]2CN(C(=O)c3cnc(C)cn3)C[C@@H]2N1C | 18.09
Cc1ccc2cc(C3(O)CCN(C(=O)CSC(C)C)CC3)ccc2n1 | 8.492
CC(=O)NCCC1CCCCN1S(=O)(=O)c1cccc(Cl)c1 (configuration not stated) | 153.7
CCNc1nc(C)c(C(=O)N2CCN(c3ncccc3C)CC2)s1 | -16.27
CC(C)N(CC(N)=O)Cc1csc(COc2ccc(F)cc2)n1 | -2.254
CC(O)CN1CC2(CCC1=O)CCN(C(=O)c1cnn(C)c1)CC2 (configuration not stated) | -4.211
COc1ccccc1CCNC(=O)NC(C)COCC(F)(F)F (configuration not stated) | -18.36
COc1ccccc1OCc1cc(C(=O)N2CCCCCC2CO)n[nH]1 (configuration not stated) | -25.79
CN(Cc1ccon1)C(=O)CN1C(=O)OC(C)(C)C1=O | -6.77

SMILES | Percent Effect [%]
CCn1cc2c(n1)C(COCC1CC1)CN(C(=O)c1cc(C)on1)C2 (configuration not stated) | -20.07
O=C(c1ccc2sccc2c1)N1CCC(C(=O)O)(n2ccnc2)CC1 | -1.881
Cc1ccc(C(CNCc2nccn2C)N2CCOCC2)s1 (configuration not stated) | -4.854
Cc1ccc(C2CCCN(C(=O)c3cnn(C)c3)C2)nc1 (configuration not stated) | 105.1
O=C(NCC(O)COc1cccc(F)c1)c1ccoc1 (configuration not stated) | 11.74
O=C(NCCc1ccc(Cl)s1)NCc1nnc2n1CCC2 | 3.587
O=S1(=O)CCC(N(Cc2nc3ccccc3o2)Cc2cccs2)C1 (configuration not stated) | 98.01
C=C(C)COc1cccc(C(=O)N2CCC(O)(c3ccccc3)CC2)c1 | -7.065
CCN(C)C(=O)CCC(=O)c1cccs1 | 14.3
Nc1ncccc1C(=O)NCc1ccc(Br)cc1 | 135.9
O=C(CCc1nc(Cl)n[nH]1)N1C[C@@H](CN2CCCCC2)[C@@H](CO)C1 | 12.3
O=C(c1nnn(-c2ccc(C(F)(F)F)cc2)n1)N1CCC(O)CC1 | 4.237
Clc1ccccc1-c1nc(CNC2CCc3ncnn3C2)co1 (configuration not stated) | 83.87
O=C1CC2(CCN(c3nncs3)C2)CN1c1cncnc1 (configuration not stated) | 102.2
CCN(CC)[C@@H]1CN(S(=O)(=O)c2cn(C)cn2)[C@@H]2CCCO[C@H]12 | -3.081
CCOC(=O)CSc1ccc(-c2nc(C)no2)cn1 | -12.26
O=C(C1CCCO1)N1CCC(n2cc(-c3ccsc3)nn2)CC1 (configuration not stated) | 2.629
Cc1cc(N(C)C)nc(C2CCNC2)n1.Cl.Cl (configuration not stated) | 120.8
CC(NC(=O)N1CCN(c2ncccn2)CC1)c1ccc(C#N)cc1 (configuration not stated) | -9.134
COc1ccc(C(C)NC(=O)Cn2ccc(=O)n(C)c2=O)cc1F (configuration not stated) | 127.2
CC(C)N1Cc2cccc(NCC(=O)N(C)C3CCCCC3)c2C1 | -12.78
CSCC(C)(O)CNC(=O)c1ccc(Br)cc1C (configuration not stated) | 6.824
CCCS(=O)(=O)N1CCC2(CN(c3cnn(C)c3)C(=O)CN2C)C1.O=C(O)C(F)(F)F (configuration not stated) | -3.589
